Measurements as given in PubChem BioAssay (Tox21).
Results filed as inconclusive are left out. The source made the active and inactive calls. Unless noted, the call rests on the fitted dose curve; in most records, active means well fitted curve in the direction sought with a large enough effect in the repeat runs; inconclusive means weak or mixed curves; inactive means no such curve, though single readings can be large; an effect the other way counts as inactive or inconclusive.

Key:
[1] = qHTS assay for small molecule agonists of the p53 signaling pathway (AID 651631; calls by dose curve; further: nearly all actives have a fitted effect of over 15% in size)
In short: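 HCT-116 p53RE-bla reporter line, 16 h compound treatment at 37 °C, then fluorescence after 2 h with B/G FRET substrate.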

[2] = qHTS assay for small molecules that induce genotoxicity in human embryonic kidney cells expressing luciferase-tagged ATAD5 (AID 651632); further: nearly all actives have a fitted effect of over 15% in size
In short: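 Increased luciferase signal from ATAD5-tagged reporter cells indicates DNA-damage-driven ATAD5 induction. HEK293T cells are treated for 16 hr at 37C before detection with Amplite.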

[3] = qHTS assay for small molecule agonists of the p53 signaling pathway - cell viability (AID 651633; calls by dose curve;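 further: p53RE-bla HCT reporter cells with a stable beta-lactamase p53 reporter; series mostly up to about 83 µM; nearly all actives have a fitted effect of over 30% in size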)
In short: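 Viability counter-read: CellTiter-Glo luminescence (30 min, room temperature) in the same p53RE-bla plates. These plates had been exposed to compounds for 16 h at 37 C.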

[4] = qHTS assay for small molecules that induce genotoxicity in human embryonic kidney cells expressing luciferase-tagged ATAD5 - cell viability (AID 651634; calls by dose curve; further: nearly all actives have a fitted effect of over 25% in size)
In short: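 Cytotoxicity counterscreen in HEK293T cells bearing an ATAD5-luciferase reporter: live-cell protease activity measured by CellTiter-Fluor fluorescence after 15.5 hr compound exposure.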

[5] = qHTS assay for small molecule disruptors of the mitochondrial membrane potential - cell viability (AID 720634; calls by dose curve;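 further: human HepG2 liver cancer cells; series mostly up to about 83 µM; nearly all actives have a fitted effect of over 20% in size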)
In short: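 After overnight attachment at 37 C, HepG2 cells received compound or DMSO vehicle for 1 hr. Viability is then taken from ATP-driven luminescence following a 30 min room-temperature CellTiter-Glo step.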

[6] = qHTS assay to test for compound auto fluorescence at 590 nm (red) in HepG2 cells (AID 720674)
In short: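 1 hr compound incubation on HepG2 cells, 37 C, 5% CO2; plate read ex 540 nm / em 590 nm; intensities reported as Rose Bengal sodium equivalents.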

[7] = qHTS assay to test for compound auto fluorescence at 535 nm (green) in HepG2 cells (AID 720675)
[8] = qHTS assay to test for compound auto fluorescence at 460 nm (blue) in HEK293 cells (AID 720678)
In short: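 Blue read-out at excitation 405 nm and emission 460 nm follows overnight compound exposure of HEK293 cells at 37C in 5% CO2. Activity is given as auto fluorescence equivalency to triamterene.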

[9] = qHTS assay to test for compound auto fluorescence at 590 nm (red) in HEK293 cells (AID 720679)
In short: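 Red channel, Ex/Em 540/590nm; signal expressed as equivalency to Rose Bengal sodium. HEK293, 2,000 cells/well, 10% dialyzed FBS; 23 nL compound pinned after 4-5 hr attachment; overnight 37C/5% CO2 before reading.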

[10] = qHTS assay to test for compound auto fluorescence at 535 nm (green) in HEK293 cells (AID 720680)
[11] = qHTS assay to test for compound auto fluorescence at 460 nm (blue) in HEK293 cell free culture (AID 720681)
In short: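 Blue fluorescence (Ex 405/Em 460 nm, triamterene-equivalent) was read immediately after pin transfer of compound or DMSO into medium (DMEM, 10% FBS) without cells.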

[12] = qHTS assay to test for compound auto fluorescence at 535 nm (green) in HEK293 cell free culture (AID 720682)
In short: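 Steps: dispense DMEM/10% FBS into empty wells; pin in compound or DMSO; measure fluorescence at 485/535 nm. Values are fluorescein equivalents.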

[13] = qHTS assay to test for compound auto fluorescence at 590 nm (red) in HEK293 cell free culture (AID 720683)
In short: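 Red-channel autofluorescence of compounds in culture medium (DMEM, 10% FBS), no cells, measured at 540/590 nm. Rose Bengal sodium is the reference fluorophore for equivalence.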

[14] = qHTS assay to test for compound auto fluorescence at 590 nm (red) in HepG2 cell free culture (AID 720684)
In short: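 Plate contents were MEM with 10% FBS plus test compound or DMSO, no cells. Fluorescence was recorded with 540 nm excitation and 590 nm emission.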

[15] = qHTS assay to test for compound auto fluorescence at 460 nm (blue) in HepG2 cell free culture (AID 720685)
In short: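 Compound (23 nL) or DMSO pinned into cell-free MEM with 10% FBS; blue fluorescence read at 405/460 nm excitation/emission, expressed as auto-fluorescence equivalency to triamterene.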

[16] = qHTS assay to test for compound auto fluorescence at 535 nm (green) in HepG2 cell free culture (AID 720686)
[17] = qHTS assay to test for compound auto fluorescence at 460 nm (blue) in HepG2 cells (AID 720687)
In short: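 Blue-channel autofluorescence (Ex/Em 405/460 nm, triamterene-equivalent) was measured after 1 hr compound exposure at 37 C, 5% CO2. Cells were HepG2, plated overnight at 37 C in MEM plus 10% FBS.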

[18] = biological target: Glucocorticoid receptor (Homo sapiens) (UniProt P04150); assay: qHTS assay to identify small molecule agonists of the glucocorticoid receptor (GR) signaling pathway (AID 720691; active means well fitted activation curve with a large enough effect in the signal ratio in the repeat runs, not every such curve was filed as active; the % refers to the signal ratio)
In short: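 Agonist mode in a HeLa line carrying a GRE-controlled beta-lactamase reporter. Compounds act for 18 h at 37 C before a 2 h room-temperature FRET substrate step and fluorescence reading.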

[19] = biological target: Glucocorticoid receptor (Homo sapiens) (UniProt P04150); assay: qHTS assay to identify small molecule antagonists of the glucocorticoid receptor (GR) signaling pathway (AID 720692; active means well fitted inhibition curve with a large enough effect in the signal ratio in the repeat runs, not every such curve was filed as active; the % refers to the signal ratio)
In short: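 Cells plated, rested 4 h at 37 C/5% CO2; compounds in DMSO pin-transferred; dexamethasone added to 5 nM final; 18 h at 37 C; B/G FRET substrate added, 2 h room temperature; fluorescence measured.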

[20] = qHTS assay to identify small molecule antagonists of the glucocorticoid receptor (GR) signaling pathway - cell viability counter screen (AID 720693); further: nearly all actives have a fitted effect of over 55% in size
[21] = qHTS assay for identifying genotoxic compounds that show differential cytotoxicity against isogenic chicken DT40 cell lines with known DNA damage response pathways - Rev3 mutant cell line (AID 743014); further: nearly all actives have a fitted effect of over 55% in size
[22] = qHTS assay for identifying genotoxic compounds that show differential cytotoxicity against isogenic chicken DT40 cell lines with known DNA damage response pathways - Rad54/Ku70 mutant cell line (AID 743015); further: nearly all actives have a fitted effect of over 60% in size
[23] = qHTS assay to identify small molecule antagonists of the androgen receptor (AR) signaling pathway - cell viability counter screen (AID 743033; further: nearly all actives have a fitted effect of over 45% in size)
[24] = biological target: Androgen receptor (Homo sapiens) (UniProt P10275); assay: qHTS assay to identify small molecule antagonists of the androgen receptor (AR) signaling pathway (AID 743035; active means well fitted inhibition curve with a large enough effect in the signal ratio in the repeat runs, not every such curve was filed as active; the % refers to the signal ratio)
In short: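 Antagonism is scored as loss of R1881-driven beta-lactamase reporter expression in HEK293 cells carrying the reporter under a UAS element, after 16 h co-treatment at 37C and a 2 h room-temperature FRET substrate read.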

[25] = biological target: Androgen receptor (Homo sapiens) (UniProt P10275); assay: qHTS assay to identify small molecule agonists of the androgen receptor (AR) signaling pathway (AID 743036; active means well fitted activation curve with a large enough effect in the signal ratio in the repeat runs, with a control signal flat, not every such curve was filed as active; the % refers to the signal ratio)
In short: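 Reporter line: GeneBLAzer AR-UAS-bla-GripTite (HEK293). Steps: plate cells, 4 h rest, add compounds, 16 h at 37C, add LiveBLAzer B/G substrate, 2 h at RT, read fluorescence.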

[26] = biological target: Androgen receptor (Homo sapiens) (UniProt P10275); assay: qHTS assay to identify small molecule agonists of the androgen receptor (AR) signaling pathway using the MDA cell line (AID 743040; further: nearly all actives have a fitted effect of over 20% in size)
In short: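 After a 5 h incubation at 37C and 0% CO2, MDA-kb2 reporter cells were dosed with compounds in DMSO and kept 16 h under the same conditions. Luciferase activity was then read as luminescence with ONE-Glo.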

[27] = biological target: Androgen receptor (Homo sapiens) (UniProt P10275); assay: qHTS assay to identify small molecule antagonists of the androgen receptor (AR) signaling pathway using the MDA cell line (AID 743042; further: nearly all actives have a fitted effect of over 55% in size)
In short: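 Antagonist mode: compounds plus R1881 agonist added to MDA-kb2 AR-luc cells, incubated 16 h at 37C. Luciferase reporter luminescence quantified, with multiplexed CellTiter-Fluor readout for cell viability.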

[28] = qHTS assay to identify small molecule antagonists of the thyroid receptor (TR) signaling pathway - cell viability counter screen (AID 743064); further: nearly all actives have a fitted effect of over 50% in size
In short: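 Plate GH3.TRE-Luc cells; incubate 4 h at 37 °C; add compound, then T3 to 1 nM final; incubate 23.5 h; add CellTiter-Fluor; incubate 30 min at 37 °C, 5% CO2; read fluorescence.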

[29] = qHTS assay to identify small molecule antagonists of the thyroid receptor (TR) signaling pathway (AID 743065); further: series mostly up to about 70 µM; nearly all actives have a fitted effect of over 55% in size
In short: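 Antagonism measured as loss of luciferase signal in GH3 cells stably carrying a TRE-luciferase reporter, co-treated with compound and T3 (1 nM final) for 23.5 h at 37 C. Viability was read in the same well by CellTiter-Fluor.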

[30] = test system: thyroid hormone receptor (rat, GH3 cells); assay: qHTS assay to identify small molecule agonists of the thyroid receptor (TR) signaling pathway (AID 743066; calls by dose curve)
[31] = qHTS assay to identify small molecule antagonists of the estrogen receptor alpha (ER-alpha) signaling pathway - cell viability counter screen (AID 743074; calls by dose curve;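 further: HEK293 cells carrying ER-alpha-UAS-bla reporter stimulated with 17beta-estradiol; nearly all actives have a fitted effect of over 45% in size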)
[32] = biological target: Estrogen receptor (Homo sapiens) (UniProt P03372); assay: qHTS assay to identify small molecule agonists of the estrogen receptor alpha (ER-alpha) signaling pathway (AID 743075; calls by dose curve;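 further: HEK293 GripTite cells with ER-alpha and UAS-driven beta-lactamase reporter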)
[33] = biological target: Estrogen receptor (Homo sapiens) (UniProt P03372); assay: qHTS assay to identify small molecule agonists of the estrogen receptor alpha (ER-alpha) signaling pathway using the BG1 cell line (AID 743079); further: nearly all actives have a fitted effect of over 20% in size
[34] = qHTS assay to identify small molecule antagonists of the estrogen receptor alpha (ER-alpha) signaling pathway using the BG1 cell line (AID 743080; calls by dose curve;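 further: BG1 cells stimulated with 17beta-estradiol alongside compound; series mostly up to about 70 µM; nearly all actives have a fitted effect of over 25% in size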)
In short: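 Luminescence from a 4×ERE-luciferase reporter in BG1-Luc-4E2 cells served as read-out. Cells, pre-cultured 5 days in stripped-serum phenol-red-free medium, were exposed to compound with 17beta-estradiol co-stimulation for 21.5 h at 37 C.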

[35] = qHTS assay to identify small molecule antagonists of the estrogen receptor alpha (ER-alpha) signaling pathway using the BG1 cell line - cell viability counter screen (AID 743081);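 further: compound given together with 17beta-estradiol as the ER stimulus; series mostly up to about 70 µM; nearly all actives have a fitted effect of over 45% in size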
Aromatase (Homo sapiens) = Aromatase (Homo sapiens) (UniProt P11511); assay: qHTS assay to identify aromatase inhibitors (AID 743083)
[36] = qHTS assay to identify aromatase inhibitors - cell viability counter screen (AID 743084)
[37] = biological target: Aryl hydrocarbon receptor (Homo sapiens) (UniProt P35869); assay: qHTS assay to identify small molecule that activate the aryl hydrocarbon receptor (AhR) signaling pathway (AID 743085);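 further: HG2L7.5c1 human HepG2 liver cells with stably integrated DRE-driven firefly reporter; series mostly up to about 70 µM; nearly all actives have a fitted effect of over 15% in size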
In short: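 Steps: seed HepG2-AhR-luc cells; allow 5 h at 37C; pin-transfer test compound or vehicle; incubate 24 h at 37C; add viability dye (30 min, 37C) and read fluorescence; add luciferase substrate (30 min, RT) and read luminescence.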

[38] = qHTS assay to identify small molecule that activate the aryl hydrocarbon receptor (AhR) signaling pathway - cell viability counter screen (AID 743086);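 further: HepG2 liver cells carrying the AhR DRE luciferase reporter; series mostly up to about 70 µM; nearly all actives have a fitted effect of over 45% in size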
In short: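 Cytotoxicity counter screen: CellTiter-Fluor signal (30 min, 37 C) in 4000 HepG2 cells/well carrying the DRE-luciferase reporter, following 24 h compound exposure at 37 C.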

[39] = biological target: Peroxisome proliferator-activated receptor gamma (Homo sapiens) (UniProt P37231); assay: qHTS assay to identify small molecule agonists of the peroxisome proliferator-activated receptor gamma (PPARg) signaling pathway (AID 743094; active means well fitted activation curve with a large enough effect in the signal ratio in the repeat runs, not every such curve was filed as active; the % refers to the signal ratio)
In short: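 Quantitative HTS agonist mode: stable HEK293H line with UAS-beta-lactamase reporter under PPARg control, 17 h compound exposure at 37C, fluorescence after 1 h FRET substrate loading at room temperature.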

[40] = qHTS assay to identify small molecule antagonists of the estrogen related receptor (ERR) signaling pathway - cell viability counter screen (AID 1224818);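 further: series mostly up to about 46 µM; viability measured after 17.5 h of compound exposure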
In short: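 Cells carrying the ERR pathway reporter were seeded and incubated for 6 hours before compound addition. After a 17.5-hour exposure at 37 C, live-cell protease activity was measured by CellTiter-Fluor fluorescence following 30 minutes of incubation.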

[41] = qHTS assay to identify small molecule antagonists of the estrogen related receptor (ERR) signaling pathway (AID 1224819;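 further: luminescence from an ERR-driven luciferase reporter measured with One-Glo reagent; series mostly up to about 46 µM; nearly all actives have a fitted effect of over 50% in size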)
In short: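 Compounds dissolved in DMSO were pin-transferred onto ERR cells that had been plated 6 h earlier, and cells were then incubated 18 h at 37 C; signal was luciferase luminescence via One-Glo.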

[42] = qHTS assay to identify small molecule agonists of the estrogen related receptor (ERR) signaling pathway (AID 1224820)
In short: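 Quantitative HTS of the LOPAC library used NTP ERR reporter cells treated 18 h at 37 C. Signal is luminescence after One-Glo addition and a 30 min room-temperature incubation.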

[43] = test system: estrogen-related receptor alpha (ERRalpha) with PGC-1alpha coactivator, human; assay: qHTS assay to identify small molecule antagonists of the estrogen related receptor signaling pathway with the pleiotropic PPARgamma coactivator (PGC) (AID 1224821; calls by dose curve;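 further: series mostly up to about 46 µM; lower luminescence signal means antagonism of PGC/ERR signalling; nearly all actives have a fitted effect of over 50% in size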)
In short: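 Quantitative HTS for antagonism: PGC/ERR cells received compounds after 6 h attachment and were incubated 18 h at 37 C, with luminescence (One-Glo) as the endpoint.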

[44] = qHTS assay to identify small molecule antagonists of the estrogen related receptor signaling pathway with the pleiotropic PPARgamma coactivator (PGC) cell viability counter screen (AID 1224822;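 further: series mostly up to about 46 µM; viability read after 17.5 h compound exposure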)
In short: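 Seed PGC/ERR cells (2,000/well); incubate 6 h at 37 C/5% CO2; pin-transfer compounds in DMSO; incubate 17.5 h at 37 C; add CellTiter-Fluor; after 30 min read fluorescence.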

[45] = qHTS assay to identify small molecule agonists of the estrogen related receptor signaling pathway with the pleiotropic PPARgamma coactivator (PGC) (AID 1224823)
In short: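 Cell-based luciferase assay in the NTP-supplied PGC/ERR line, 2,000 cells/well; 18 h compound exposure at 37 C, luminescence after One-Glo.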

Measured: Potency

Chain of Androgen receptor (Homo sapiens) (P10275 whole entry, looked up): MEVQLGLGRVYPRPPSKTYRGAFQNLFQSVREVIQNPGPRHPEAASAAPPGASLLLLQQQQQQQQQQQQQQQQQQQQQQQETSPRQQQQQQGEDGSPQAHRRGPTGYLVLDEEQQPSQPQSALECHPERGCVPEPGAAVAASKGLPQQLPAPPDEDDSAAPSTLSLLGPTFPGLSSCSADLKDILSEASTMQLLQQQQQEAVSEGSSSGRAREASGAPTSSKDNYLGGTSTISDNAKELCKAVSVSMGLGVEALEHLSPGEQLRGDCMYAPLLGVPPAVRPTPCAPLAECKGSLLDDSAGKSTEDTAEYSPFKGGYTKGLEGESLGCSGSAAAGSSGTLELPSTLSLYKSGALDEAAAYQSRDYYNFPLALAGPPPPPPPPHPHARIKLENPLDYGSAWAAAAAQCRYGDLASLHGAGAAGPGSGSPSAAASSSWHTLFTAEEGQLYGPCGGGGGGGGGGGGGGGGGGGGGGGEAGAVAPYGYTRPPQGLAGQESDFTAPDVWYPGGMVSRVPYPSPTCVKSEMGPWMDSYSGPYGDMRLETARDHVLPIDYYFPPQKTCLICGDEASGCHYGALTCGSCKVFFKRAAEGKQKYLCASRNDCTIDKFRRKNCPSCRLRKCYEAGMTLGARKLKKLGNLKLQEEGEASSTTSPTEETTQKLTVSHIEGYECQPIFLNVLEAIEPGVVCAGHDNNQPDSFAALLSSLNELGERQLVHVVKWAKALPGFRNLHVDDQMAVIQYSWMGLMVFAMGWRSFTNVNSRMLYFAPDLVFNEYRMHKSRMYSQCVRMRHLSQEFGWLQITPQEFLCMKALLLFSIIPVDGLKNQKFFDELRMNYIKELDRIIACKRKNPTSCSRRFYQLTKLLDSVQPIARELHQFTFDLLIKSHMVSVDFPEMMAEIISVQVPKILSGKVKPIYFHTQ
Chain of Estrogen receptor (Homo sapiens) (P03372 whole entry, looked up): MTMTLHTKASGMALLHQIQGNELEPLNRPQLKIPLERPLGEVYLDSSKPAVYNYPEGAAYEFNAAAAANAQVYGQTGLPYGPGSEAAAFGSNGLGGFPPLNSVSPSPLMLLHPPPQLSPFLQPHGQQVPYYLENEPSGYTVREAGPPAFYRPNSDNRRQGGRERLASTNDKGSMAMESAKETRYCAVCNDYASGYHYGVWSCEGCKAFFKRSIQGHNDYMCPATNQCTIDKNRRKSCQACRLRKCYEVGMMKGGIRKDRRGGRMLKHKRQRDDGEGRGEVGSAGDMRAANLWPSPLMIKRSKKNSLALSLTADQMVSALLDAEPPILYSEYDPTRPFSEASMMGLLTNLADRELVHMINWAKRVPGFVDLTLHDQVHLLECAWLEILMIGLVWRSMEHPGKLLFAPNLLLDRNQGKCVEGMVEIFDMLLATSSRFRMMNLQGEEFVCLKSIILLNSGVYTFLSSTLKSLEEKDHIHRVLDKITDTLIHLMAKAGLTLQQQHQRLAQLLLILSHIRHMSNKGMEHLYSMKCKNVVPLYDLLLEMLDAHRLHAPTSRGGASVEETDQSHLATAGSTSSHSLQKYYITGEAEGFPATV
Chain of Glucocorticoid receptor (Homo sapiens) (P04150 whole entry, looked up): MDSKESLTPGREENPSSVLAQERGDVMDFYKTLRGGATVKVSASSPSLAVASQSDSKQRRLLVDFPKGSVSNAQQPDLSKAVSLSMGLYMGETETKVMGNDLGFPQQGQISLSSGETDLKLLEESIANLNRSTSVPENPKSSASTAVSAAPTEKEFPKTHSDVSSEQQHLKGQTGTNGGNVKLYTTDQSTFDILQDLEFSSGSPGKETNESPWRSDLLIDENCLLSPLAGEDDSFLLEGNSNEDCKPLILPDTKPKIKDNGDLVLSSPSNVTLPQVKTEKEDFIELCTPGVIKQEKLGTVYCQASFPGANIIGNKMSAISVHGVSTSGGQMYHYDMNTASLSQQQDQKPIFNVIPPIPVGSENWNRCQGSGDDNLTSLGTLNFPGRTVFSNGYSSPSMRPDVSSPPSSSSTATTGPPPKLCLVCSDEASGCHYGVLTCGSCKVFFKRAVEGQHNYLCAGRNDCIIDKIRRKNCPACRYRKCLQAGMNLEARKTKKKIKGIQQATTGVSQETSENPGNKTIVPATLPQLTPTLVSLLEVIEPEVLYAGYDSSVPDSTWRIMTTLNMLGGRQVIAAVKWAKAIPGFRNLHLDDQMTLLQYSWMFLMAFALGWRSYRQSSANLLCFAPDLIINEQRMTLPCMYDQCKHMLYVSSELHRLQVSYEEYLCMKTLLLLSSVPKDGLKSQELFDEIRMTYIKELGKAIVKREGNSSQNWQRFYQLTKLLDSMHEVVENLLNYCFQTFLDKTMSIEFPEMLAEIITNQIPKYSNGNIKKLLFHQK
Chain of Aromatase (Homo sapiens) (P11511 whole entry, looked up): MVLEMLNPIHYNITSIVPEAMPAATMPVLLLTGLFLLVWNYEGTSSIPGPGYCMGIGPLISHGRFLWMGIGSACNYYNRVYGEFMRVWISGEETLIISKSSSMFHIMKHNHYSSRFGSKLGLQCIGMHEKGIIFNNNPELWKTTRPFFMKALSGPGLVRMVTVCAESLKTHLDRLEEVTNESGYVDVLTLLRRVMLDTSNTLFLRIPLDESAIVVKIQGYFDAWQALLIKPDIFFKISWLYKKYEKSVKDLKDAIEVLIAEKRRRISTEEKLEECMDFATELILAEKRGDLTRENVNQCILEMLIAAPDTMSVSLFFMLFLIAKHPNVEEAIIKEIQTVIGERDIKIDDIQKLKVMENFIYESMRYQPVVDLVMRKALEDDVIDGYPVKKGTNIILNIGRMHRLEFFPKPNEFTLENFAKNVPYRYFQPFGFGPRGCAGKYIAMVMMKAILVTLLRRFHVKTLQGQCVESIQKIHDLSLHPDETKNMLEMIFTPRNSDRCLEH
Chain of Aryl hydrocarbon receptor (Homo sapiens) (P35869 whole entry, looked up): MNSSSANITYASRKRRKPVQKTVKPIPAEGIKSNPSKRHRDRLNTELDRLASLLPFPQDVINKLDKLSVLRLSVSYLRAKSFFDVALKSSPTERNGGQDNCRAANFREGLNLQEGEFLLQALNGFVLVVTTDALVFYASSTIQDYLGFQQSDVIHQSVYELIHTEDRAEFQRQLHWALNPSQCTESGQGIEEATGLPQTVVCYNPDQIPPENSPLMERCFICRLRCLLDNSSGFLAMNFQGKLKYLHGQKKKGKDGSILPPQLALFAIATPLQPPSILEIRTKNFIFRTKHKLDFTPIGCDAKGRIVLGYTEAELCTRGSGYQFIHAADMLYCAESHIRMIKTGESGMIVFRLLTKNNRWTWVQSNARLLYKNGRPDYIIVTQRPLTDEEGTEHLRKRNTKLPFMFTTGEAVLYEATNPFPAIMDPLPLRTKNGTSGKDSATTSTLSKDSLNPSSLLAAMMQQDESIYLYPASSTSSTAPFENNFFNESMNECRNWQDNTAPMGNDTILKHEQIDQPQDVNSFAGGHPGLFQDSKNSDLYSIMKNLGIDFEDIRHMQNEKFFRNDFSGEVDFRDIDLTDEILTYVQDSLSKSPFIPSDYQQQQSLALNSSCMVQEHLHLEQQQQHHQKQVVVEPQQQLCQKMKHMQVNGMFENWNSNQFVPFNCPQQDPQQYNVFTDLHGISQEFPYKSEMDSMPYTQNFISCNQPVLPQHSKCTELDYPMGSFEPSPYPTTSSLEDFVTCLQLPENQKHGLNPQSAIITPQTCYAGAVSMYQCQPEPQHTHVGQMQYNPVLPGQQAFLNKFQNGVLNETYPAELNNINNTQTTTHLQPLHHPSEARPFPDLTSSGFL
Chain of Peroxisome proliferator-activated receptor gamma (Homo sapiens) (P37231 whole entry, looked up): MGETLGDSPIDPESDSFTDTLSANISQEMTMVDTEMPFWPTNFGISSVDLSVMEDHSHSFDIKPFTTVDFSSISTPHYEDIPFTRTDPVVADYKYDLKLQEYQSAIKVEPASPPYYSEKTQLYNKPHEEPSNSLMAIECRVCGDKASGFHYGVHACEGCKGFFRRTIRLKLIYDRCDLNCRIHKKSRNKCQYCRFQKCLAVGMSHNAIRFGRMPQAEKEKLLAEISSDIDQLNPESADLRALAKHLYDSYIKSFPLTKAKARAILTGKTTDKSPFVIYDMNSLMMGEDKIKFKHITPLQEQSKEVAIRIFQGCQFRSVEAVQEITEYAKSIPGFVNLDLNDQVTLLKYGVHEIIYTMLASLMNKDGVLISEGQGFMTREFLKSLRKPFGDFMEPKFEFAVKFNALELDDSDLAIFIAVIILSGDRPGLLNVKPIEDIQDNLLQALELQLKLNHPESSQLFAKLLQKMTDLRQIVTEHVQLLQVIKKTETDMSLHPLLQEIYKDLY

NC(=O)CN1CC(O)CC1=O (stereo unspecified)
inactive: [1] | [2] | [3] | [4] | [5] | [6] | [7] | [8] | [9] | [10] | [11] | [12] | [13] | [14] | [15] | [16] | [17] | [18] | [19] | [20] | [21] | [22] | [23] | [24] | [25] | [26] | [27] | [28] | [29] | [30] | [31] | [32] | [33] | [34] | [35] | Aromatase (Homo sapiens) | [36] | [37] | [38] | [39] | [40] | [41] | [42] | [43] | [44] | [45]

COc1ccc2[nH]cc(CCN)c2c1
inactive: [40] | [42] | [43] | [44] | [45]
